CYP2C9 activ – CYP2C9 (human) activation; P11712; recombinant CYP2C9, luciferin-H conversion, luminescence; hits give high values; factor 1 = untreated enzyme, 0 = blocked; activation factor at 5 µM; hit rate 1.4% among 96,000; AID 1024;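 active means activation factor of 2 or more for CYP2C9 at a 5 µM dose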
CYP2C9 inh – blocks human cytochrome P450 2C9; CYP2C9 Supersomes, luciferin-H conversion, luminescence; inhibition, % at 5 µM; hit rate 20% among 96,000; AID 777;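 active means blocking of liver enzyme CYP2C9 beyond about 50% at 5 µM, limit read from the data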
Measles CPE – protection of cells from measles virus; Measles virus-infected cells, CPE protection, absorbance; protection (pct of control), % at 4 µM; hit rate 1.5% among 140,000; in the data active means protection mostly above about 24%, no sharp cut-off; inactive means mostly below about 26%
CYP2C19 activ – activators of human cytochrome P450 2C19. recombinant CYP2C19, luciferin-H EGE luminescence; hits give high values; 0 = fully inhibited enzyme, 1 = untreated enzyme. activation factor at 5 µM. AID 1025. 96,000 tested, under 10 active;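 active means activation factor of at least 2 at 5 µM in the primary screen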
Target sequence (P33261 whole entry, looked up): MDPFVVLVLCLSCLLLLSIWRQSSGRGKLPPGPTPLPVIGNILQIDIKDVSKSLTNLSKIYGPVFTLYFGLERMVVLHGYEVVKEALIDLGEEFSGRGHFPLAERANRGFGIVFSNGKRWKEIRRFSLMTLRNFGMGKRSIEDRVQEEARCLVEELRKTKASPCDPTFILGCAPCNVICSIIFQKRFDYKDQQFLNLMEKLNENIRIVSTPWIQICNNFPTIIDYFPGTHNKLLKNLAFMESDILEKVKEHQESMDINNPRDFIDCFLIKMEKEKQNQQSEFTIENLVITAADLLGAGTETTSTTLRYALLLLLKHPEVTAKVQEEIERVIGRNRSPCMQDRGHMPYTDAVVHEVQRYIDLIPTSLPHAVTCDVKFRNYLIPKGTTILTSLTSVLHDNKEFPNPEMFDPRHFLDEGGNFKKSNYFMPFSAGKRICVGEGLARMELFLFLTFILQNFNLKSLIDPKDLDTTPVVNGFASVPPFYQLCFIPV
CYP2C19 inh – blocks human cytochrome P450 2C19; CYP2C19 Supersomes, luciferin-H EGE luminescence, 30 min; P33261; hit rate 21% among 96,000; inhibition, % at 5 µM;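 active means CYP2C19 inhibition above a set limit at 5 µM in the primary screen, cut at about 50% in these data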
Large screens that a line does not name were inactive. Rows were chosen to be rich in hits. Some 22% of all compounds tested hit in one or more screens of this group.

CCOc1ccc(N(Cc2cc3cc(OC)ccc3[nH]c2=O)C(=O)C2CCCO2)cc1 (configuration not stated)	CYP2C9 inh 67.8
COC(=O)C1=C(C(=O)c2ccccc2)C(c2ccc(O)c(OC)c2)n2nnnc2N1 (configuration not stated)	none
COc1ccc(C(=O)Nn2c(SCC(=O)NCC3CCCO3)nc3ccccc3c2=O)cc1 (configuration not stated)	CYP2C9 inh 60
O=C1N[C@@H](Cc2ccccc2)C(=O)N1CCN1CCOCC1	none
O=C(c1ccc(Br)s1)N1CCN(Cc2ccc3c(c2)OCO3)CC1	none
COc1cccc(C2=N/C(=C\N(C)C)C(=O)O2)c1	CYP2C19 inh 63
Nc1c2c(nc3ccc(Br)cc13)N(c1ccccc1)CC2	CYP2C9 inh 87, CYP2C19 inh 89
CC1CCN(CCOc2cccc(Br)c2)CC1	none (no result: CYP2C9 activ, CYP2C9 inh, CYP2C19 activ, CYP2C19 inh)
CCOc1ccc2nc(NC(=O)c3cnc(C)cn3)sc2c1	none
CS(=O)(=O)c1nc(-c2ccc(Br)cc2)cc(-c2ccccc2)c1C#N	CYP2C9 inh 73.2, CYP2C19 inh 57.2
CCOc1ccccc1NC1=CC(=O)CC(c2ccccc2)C1 (configuration not stated)	none
C=CCn1c(Cc2cccc3ccccc23)n[nH]c1=S	none (no result: CYP2C9 activ, CYP2C9 inh, CYP2C19 activ, CYP2C19 inh)
Cc1cc(NC(=O)CCN2C(=O)c3ccccc3C2=O)no1	none
Clc1ccc(OCCCNCc2ccccc2)c(Br)c1	CYP2C19 inh 63.0
COC(=O)c1cccc(CSc2nnc(C)s2)c1	CYP2C19 inh 62
COc1ccccc1-c1c(NC(=O)c2ccco2)n(-c2ccccc2)nc(C)c1=O	none
COCCCNC(=O)CC(NCCCOC)C(=O)O (configuration not stated)	none (no result: CYP2C9 activ, CYP2C9 inh, CYP2C19 activ, CYP2C19 inh)
CCNC(=O)CC1SC(=Nc2cccc(Cl)c2C)N(C)C1=O (configuration not stated)	none (no result: CYP2C9 activ, CYP2C9 inh, CYP2C19 activ, CYP2C19 inh)
CC(=O)Nc1cccc(Oc2ccc(-c3noc(C)n3)cc2)c1	CYP2C9 inh 57.0, CYP2C19 inh 76.5
Cc1ccc(S(=O)(=O)N[C@H](C(=O)OCn2nnc3ccccc3c2=O)C(C)C)cc1	none
CCOC(=O)c1c(C)[nH]c(C(=O)Nc2ccc3c(c2)OCO3)c1C	CYP2C19 inh 86
CNC(=O)/C=C1\NC(C)(C)Cc2c1ccc1ccccc21	CYP2C19 inh 67
OCc1ccccc1OCCOc1ccc(Cl)c2cccnc12	CYP2C9 activ 2.1
Fc1ccc(Cn2c(SCc3ccc(F)c(C(F)(F)F)c3)nnc2C(F)(F)F)cc1	CYP2C9 inh 56, CYP2C19 inh 64
CCc1c(C)nc2ncnn2c1NCCc1ccc(OC)cc1	CYP2C9 inh 85, CYP2C19 inh 63
Cc1cccc(N2CCCn3c2nc2c3c(=O)n(CCN3CCOCC3)c(=O)n2C)c1	none
O=C(NC1CCCCC1)C(c1ccc2ncccc2c1)N(Cc1ccco1)C(=O)c1ccc2c(c1)OCCO2 (configuration not stated)	CYP2C9 inh 69.5, CYP2C19 inh 70.2
CCN(CC)S(=O)(=O)c1ccc(C(=O)OCCNC(=O)c2cccnc2)cc1	CYP2C9 inh 72.5
CCC(CC)C1C(C#N)=C(N)Oc2cc(C)oc(=O)c21 (configuration not stated)	CYP2C9 inh 72, CYP2C19 inh 96
CC(C)[C@H](NC(=O)OC(C)(C)C)c1nnc(SCC(=O)Nc2ccc(Br)cc2)o1	CYP2C9 inh 70 (no result: Measles CPE)
COc1ccc(C(=O)/C=C2/c3ccccc3CC(C)(C)N2C)cc1OC	none (no result: CYP2C9 activ, CYP2C9 inh, CYP2C19 activ, CYP2C19 inh)
CC1CCCN(S(=O)(=O)c2cc(Cl)ccc2Cl)C1 (configuration not stated)	CYP2C9 activ 2.4, CYP2C19 inh 96.2
O=C(Cn1c(NCCO)nc2ccccc21)c1ccc(Cl)cc1	none
Nc1ccc(CC2SC(=O)NC2=O)cc1 (configuration not stated)	none
COc1ccc2c(c1)C(SCC(=O)NCCc1ccc(Cl)cc1)CC(C)(C)O2 (configuration not stated)	none (no result: CYP2C9 activ, CYP2C9 inh, CYP2C19 activ, CYP2C19 inh)
N=C1/C(=C/c2cccs2)C(=O)N=C2SN=C(SCc3ccccc3)N12	CYP2C9 inh 93
O=C1C2CCCCN2C(=O)N1CCCCN1CCN(c2ccc([N+](=O)[O-])cc2)CC1 (configuration not stated)	none
O=C(COC(=O)c1cc(=O)[nH]c2ccccc12)NC(=O)NC1CCCCC1	CYP2C9 inh 53
O=C(O)CCC(=O)NCc1cn(-c2ccccc2)nc1-c1cccc(Br)c1	none (no result: CYP2C9 activ, CYP2C9 inh, CYP2C19 activ, CYP2C19 inh)
CCCCCn1c(CN2CCN(c3cccc(Cl)c3)CC2)nc2c1c(=O)[nH]c(=O)n2C	CYP2C9 inh 59
CCCC(C)NC(=O)c1cc(Cl)ccc1OC (configuration not stated)	CYP2C9 activ 3.5
Cc1nc2sc(C(c3ccco3)N3CCN(c4ccccc4F)CC3)c(O)n2n1 (configuration not stated)	CYP2C9 inh 68.9, CYP2C19 inh 91.7
CCNc1ccc(C(=O)Nc2ccc3nc(C)sc3c2)cc1[N+](=O)[O-]	none (no result: CYP2C9 activ, CYP2C9 inh, CYP2C19 activ, CYP2C19 inh)
CC(C)(C)SCCNS(=O)(=O)c1ccc2ccccc2c1	CYP2C9 activ 2.7, CYP2C19 inh 86.5
Cc1cc2oc(=O)cc(CN3CCN(C/C=C/c4ccccc4)CC3)c2cc1O	CYP2C9 inh 84
CCc1ccccc1NC1c2ccccc2C(=O)N1Cc1ccco1 (configuration not stated)	none
CCN(CC)c1ccc(NC(=O)c2ccco2)cc1	none
COC(=O)C1=C(N)Oc2cc(C)n(CCN3CCOCC3)c(=O)c2C1c1cccnc1 (configuration not stated)	CYP2C19 inh 71
CCOC(=O)CSc1nc2c(sc(=S)n2Cc2ccco2)c(=O)n1-c1ccc(F)cc1	CYP2C9 inh 72, CYP2C19 inh 56
COC(=O)c1cc2oc(C)cc2n1CC(=O)Nc1ccc(C)c(C)c1	none
CCN1C(=O)C(O)(CC(=O)c2ccc3c(c2)OCCO3)c2ccccc21 (configuration not stated)	CYP2C19 inh 66.9
S=C(NCCc1ccccc1)Nc1ccccc1Cl	none (no result: CYP2C9 activ, CYP2C9 inh, CYP2C19 activ, CYP2C19 inh)
COc1ccc(Cn2c(O)c(C=Nc3ccc(O)cc3)c3ccccc3c2=O)cc1	none (no result: CYP2C9 activ, CYP2C9 inh, CYP2C19 activ, CYP2C19 inh)
Cc1cc(OCC(=O)N2CCCCCC2)ccc1[N+](=O)[O-]	none (no result: CYP2C9 activ, CYP2C9 inh, CYP2C19 activ, CYP2C19 inh)
COC(=O)c1[nH]c2c(c1C)C(=O)CC(c1cccs1)C2 (configuration not stated)	none
Cc1ccc(C(=O)Nc2nc(=O)n(C(=O)C3CC3)s2)cc1	CYP2C9 inh 79
C=CCNC(=S)NNC(=O)c1csc(C)c1C	none (no result: CYP2C9 activ, CYP2C9 inh, CYP2C19 activ, CYP2C19 inh)
CC(C)(C)n1nnnc1C(c1cc2cc3c(cc2[nH]c1=O)OCO3)N1CCN(c2ccccc2)CC1 (configuration not stated)	none
[S-]C(=Nc1ccc(Cl)cc1)N[n+]1ccccc1	none (no result: CYP2C9 activ, CYP2C9 inh, CYP2C19 activ, CYP2C19 inh)
CCOC(=O)c1cc2sccc2n1CCCN1C(=O)c2ccccc2C1=O	CYP2C9 inh 69
O=C(Cn1c(C(F)(F)F)nc2ccccc21)c1ccc(Br)cc1	none
COc1ccc(-n2cnc3c(cnn3CCC#N)c2=N)cc1	CYP2C19 inh 77
O=C(NC1CCCCCC1)C1CCN(S(=O)(=O)c2cccc3cccnc23)CC1	CYP2C9 activ 3.9
O=S(=O)(c1ccccc1C(F)(F)F)N1CCC(n2cnc3ccccc32)CC1	CYP2C9 inh 71, CYP2C19 inh 88
CCOC(=O)CCCn1c(C)nc(=O)c(-c2ccccc2)c1C	none
Cc1ccc(C)c(Cn2c(CO)nc3ccccc32)c1	none

High-throughput results (PubChem BioAssay)
